For nine compounds, growth results are on record in PubChem BioAssay (NCI).

The panel holds about 83,000 compounds, 20% with a hit somewhere; the sample as a whole holds those more often.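 Activity criterion: percent growth below 10, measured after cells in 96-well plates were exposed to a single compound concentration for 48 hours.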 Values without a mark were called inactive. Activity calls are given as the source filed them.

Some test systems named below: SR leukemia; RPMI-8226 leukemia; OVCAR-8 ovarian; OVCAR-5 ovarian; OVCAR-4 ovarian; SK-OV-3 ovarian; HS 578T breast; NCI/ADR-RES ovarian; T-47D breast; BT-549 breast; MDA-MB-435 melanoma; SW-620 colon; MCF7 breast; HCT-116 colon; HCC-2998 colon; KM12 colon; IGROV1 ovarian; OVCAR-3 ovarian.
Holding throughout (assay): NCI-60 one-dose screen, 48 h (100 = growth as untreated, 0 = no growth, -100 = all killed)
Holding throughout (conditions): 10 µM unless noted

For the compound `Cc1c(C)c([N+](=O)[O-])c(C)c(C)c1[N+](=O)[O-]`, the growth in the test on SR leukemia is 93%; in the test with RPMI-8226 leukemia, 106%; in the test on OVCAR-8 ovarian, 95.7%; with OVCAR-5 ovarian, 93.8%; in the test with OVCAR-4 ovarian, 98.2%; in the test with SK-OV-3 ovarian, 117%. In addition, the growth is 118% in the test with HS 578T breast; 107% in the test on NCI/ADR-RES ovarian; 101% in the test with T-47D breast; 106% in the test on BT-549 breast; 91.9% in the test with MDA-MB-435 melanoma; 112% with SW-620 colon. Moreover, the growth was 107% in the test with MCF7 breast, 115% with HCT-116 colon, 104% in the test with HCC-2998 colon and 110% in the test on KM12 colon.

In the case of `O=[As](O)(O)c1ccccc1[As](=O)(O)O`, the growth in the test with SR leukemia was 91.3%; with RPMI-8226 leukemia, 109%; in the test on OVCAR-8 ovarian it was 99.7%; with OVCAR-5 ovarian, 92.6%; in the test with SK-OV-3 ovarian it was 111%; in the test with IGROV1 ovarian, 135%. In addition, the growth with OVCAR-3 ovarian is 103%; in the test on HS 578T breast it was 114%; in the test with NCI/ADR-RES ovarian, 104%; in the test with BT-549 breast, 116%; with MDA-MB-435 melanoma it was 98.8%; in the test with SW-620 colon, 112%. The growth was 98% in the test on MCF7 breast, 107% with HCT-116 colon, 101% in the test on HCC-2998 colon and 105% with KM12 colon.

With `N#C[S-].[Au+].c1ccc(CN2[CH-]N(Cc3ccccc3)C(c3ccccc3)=C2c2ccccc2)cc1`, the growth is -16.4% (active) with RPMI-8226 leukemia; 12.1% in the test with OVCAR-8 ovarian; 36.8% in the test with OVCAR-5 ovarian; 19.4% in the test with OVCAR-4 ovarian; -0.746% (active) with SK-OV-3 ovarian; 30.3% in the test with IGROV1 ovarian. Besides, the growth was -6.54% (active) in the test on OVCAR-3 ovarian; 36.3% in the test on HS 578T breast; 59.8% in the test with NCI/ADR-RES ovarian; 7.11% (active) in the test with T-47D breast; 23.4% in the test with BT-549 breast; 13.3% with MDA-MB-435 melanoma. Moreover, the growth in the test on SW-620 colon is 17.9%; in the test with MCF7 breast, 4.87% (active); in the test on HCT-116 colon, 8.06% (active); with HCC-2998 colon it was 30.9%; in the test with KM12 colon, 14.2%.

As to `COC(=O)CCC1=C(C)c2cc3[n-]c(cc4nc(cc5[n-]c(cc1n2)c(CCC(=O)OC)c5C)C=C4C)cc3C.[Cd+2]`, the growth in the test on RPMI-8226 leukemia was -1.53% (active); with OVCAR-8 ovarian, 68.7%; in the test on OVCAR-5 ovarian, 103%; in the test on OVCAR-4 ovarian, 37.7%; in the test on SK-OV-3 ovarian, 83.5%; with IGROV1 ovarian it was 35.1%. The growth is -58.1% (active) in the test on OVCAR-3 ovarian; 39.8% in the test on HS 578T breast; 83.5% in the test on NCI/ADR-RES ovarian; 42.7% in the test with T-47D breast; -31.9% (active) in the test on BT-549 breast; 23.1% in the test on MDA-MB-435 melanoma. Moreover, the growth in the test on SW-620 colon was 25.3%; in the test with MCF7 breast it was 26.9%; in the test on HCT-116 colon, 79.8%; in the test on HCC-2998 colon, 95.9%; in the test with KM12 colon, 13.3%.

As to `O=c1[nH]c2ccc([N+](=O)[O-])cc2c(=O)o1`, the growth is 98.5% in the test with RPMI-8226 leukemia; 104% in the test on OVCAR-8 ovarian; 101% in the test on OVCAR-5 ovarian; 98.8% with OVCAR-4 ovarian; 102% in the test with SK-OV-3 ovarian; 105% in the test on IGROV1 ovarian. The growth was 113% in the test on OVCAR-3 ovarian; 101% in the test on NCI/ADR-RES ovarian; 111% with T-47D breast; 95.3% in the test with BT-549 breast; 111% in the test with MDA-MB-435 melanoma; 105% in the test on SW-620 colon. Further, the growth with HCT-116 colon is 103%; in the test with HCC-2998 colon, 102%; in the test with KM12 colon, 106%.

`CCCc1cc(O)c2c3c(c(=O)oc2c1)CN(C)CC3`: the growth in the test with SR leukemia is 15.8%; in the test with RPMI-8226 leukemia it was 28.4%; with OVCAR-8 ovarian it was 32.3%; with OVCAR-5 ovarian, 55.9%; in the test with OVCAR-4 ovarian it was 56.3%; in the test with SK-OV-3 ovarian, 26.8%. Further, the growth in the test on IGROV1 ovarian was 32.7%; in the test with OVCAR-3 ovarian, -3.56% (active); with HS 578T breast it was 45.7%; in the test with T-47D breast, 25.5%; in the test on BT-549 breast, 39.2%; in the test on MDA-MB-435 melanoma, -57.8% (active). Moreover, the growth in the test with SW-620 colon is 12.8%; with MCF7 breast it was 19%; in the test with HCT-116 colon, 20.8%; in the test with HCC-2998 colon it was 53.9%; in the test on KM12 colon, 35.7%.

As to `COc1cccc2c1c(C(=O)C(=O)Nc1cc(C)no1)cn2Cc1ccc(F)cc1`, the growth with RPMI-8226 leukemia is 20.7%; in the test on OVCAR-8 ovarian, 81.7%; with OVCAR-5 ovarian, 76.1%; in the test with OVCAR-4 ovarian it was 90.9%; with SK-OV-3 ovarian, 102%; in the test with IGROV1 ovarian it was 37%. Further, the growth in the test on OVCAR-3 ovarian is 3.35% (active); in the test on HS 578T breast, 53.3%; in the test with NCI/ADR-RES ovarian, -0.189% (active); in the test on T-47D breast it was 68%; in the test on BT-549 breast, 25.5%; in the test with MDA-MB-435 melanoma, -34.4% (active). Moreover, the growth was 15.5% in the test on SW-620 colon; 26.9% with MCF7 breast; 34.4% in the test on HCT-116 colon; 58.4% with HCC-2998 colon; 16.4% in the test with KM12 colon.

With `O=C1C(Cl)=C(N2CCOCC2)C(=O)c2ccccc21`, the growth in the test on SR leukemia is -37.1% (active); in the test on RPMI-8226 leukemia it was -3.69% (active); in the test on OVCAR-8 ovarian, 68.2%; with OVCAR-5 ovarian it was 119%; in the test with OVCAR-4 ovarian, 37.7%; in the test with SK-OV-3 ovarian it was 110%. The growth in the test with IGROV1 ovarian is -47.2% (active); in the test with OVCAR-3 ovarian, -58.3% (active); in the test on HS 578T breast, 116%; in the test on NCI/ADR-RES ovarian, 90.9%; in the test on T-47D breast, -23% (active); in the test on BT-549 breast, 106%. Also, the growth is 67% with MDA-MB-435 melanoma; -16.5% (active) with SW-620 colon; 93.4% with MCF7 breast; 108% with HCC-2998 colon; 102% with KM12 colon.

On to `NC(=O)c1c(Br)n(C2OC(CO)C(O)C2O)c2ncnc(N)c12` (stereo not drawn), for which the growth is 5.8% (active) with OVCAR-8 ovarian; 24.4% in the test on OVCAR-5 ovarian; 16.1% in the test with OVCAR-4 ovarian; -8.9% (active) in the test with SK-OV-3 ovarian; -48.3% (active) in the test on IGROV1 ovarian; -43.3% (active) in the test on OVCAR-3 ovarian. Besides, the growth with HS 578T breast is -8.41% (active); with NCI/ADR-RES ovarian, 8.09% (active); in the test with T-47D breast, -14.7% (active); in the test on BT-549 breast, -16.1% (active); in the test with MDA-MB-435 melanoma it was 1.13% (active); with SW-620 colon it was 1.1% (active). In addition, the growth in the test on MCF7 breast was -18.6% (active); in the test with HCT-116 colon it was 3.73% (active); in the test on HCC-2998 colon, 18.4%; with KM12 colon, -8.13% (active).
